# CYP2C19 inhib – blocks human cytochrome P450 2C19 | inhibition, % at 5 µM | actives 21% (n = 96,000) | CYP2C19 Supersomes, luciferin-H EGE luminescence, 30 min | P33261;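 active = CYP2C19 inhibition above a set limit at 5 µM in the primary screen, cut at about 50% in these data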;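 note: plate controls were negative control wells for no effect and 2.5 mM tranylcypromine positive control for full effect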
# Pyk2 oligo antag – blocks oligomerization of human Pyk2 in cells | Q293 cells, Pyk2 FERM NanoBiT luminescence; stronger effect = lower value | AID 1347419 | z-score (the deposit names both 25 µM and 10 µM) | actives 0.83% (n = 99,000) | Q14289;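 active = Z-score of -3 or lower, scaled per plate to the spread of control and sample wells; inactive = z-score above -3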;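 note: negative z-score means lost luminescence so less FERM oligomerization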
# CYP2C19 act – cytochrome P450 2C19 (human) activation; recombinant CYP2C19, luciferin-H EGE luminescence; stronger effect = higher value; 0 = fully inhibited enzyme, 1 = untreated enzyme; activation factor at 5 µM; AID 1025; 96,000 tested, under 10 active;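 active = activation factor of at least 2 at 5 µM in the primary screen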;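 note: 0 = wells with 2.5 mM tranylcypromine and 1 = vehicle-only wells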
# CYP2C9 act – activators of human CYP2C9; recombinant CYP2C9, luciferin-H conversion, luminescence; stronger effect = higher value; factor 1 = untreated enzyme, 0 = blocked; activation factor at 5 µM; actives 1.4% (n = 96,000); AID 1024;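 active = activation factor of 2 or more for CYP2C9 at a 5 µM dose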;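 note: 0 = sulfaphenazole-blocked wells and 1 = vehicle-only wells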
# Cav32 inh – inhibitors of human Cav3.2 T-type calcium channel | B-score at 10 µM | Cav3.2-expressing cells, Fluo-4 calcium fluorescence FDSS; stronger effect = lower value | O95180 | AID 449739 | actives 4% (n = 100,000);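 active = single-dose well whose peak fluorescence ratio is a statistical outlier from its plate by either plate-standardised score or position-corrected B-score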
# CYP2C9 inhib – blocks human cytochrome P450 2C9. P11712. CYP2C9 Supersomes, luciferin-H conversion, luminescence. inhibition, % at 5 µM. actives 20% (n = 96,000). AID 777;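 active = blocking of liver enzyme CYP2C9 beyond about 50% at 5 µM, limit read from the data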
# * marks the source's active call; other numbers are inactive results; x = no result shown. An excerpt weighted towards active compounds, which were near 27% of everything screened.
SMILES,CYP2C19 inhib,Pyk2 oligo antag,CYP2C19 act,CYP2C9 act,Cav32 inh,CYP2C9 inhib
Cc1ccc(S(=O)(=O)N/N=C\c2cn(-c3ccccc3)nc2-c2ccccc2)cc1,27.7,-0.82,0.7,0.3,-2.12,66.8*
O=C(CSCC(=O)N1CCCCC1)Nc1nc(-c2cccs2)cs1,39.6,x,0.6,0.7,-3.67*,31.7
Cc1ccc(S(=O)(=O)N2CCCN(S(=O)(=O)C3CCS(=O)(=O)C3)CC2)cc1 (centres undefined),27.1,0.23,0.7,1.5,0.486,-51.2
COc1ccc(C(=O)/C=C(\N)C(F)(F)F)c(O)c1,59.5*,0.73,0.4,0.8,0.283,16.2
CC(C)C(NC(=S)NCc1ccccc1)C(=O)O (centres undefined),86.2*,-0.9,0.1,0.7,0.244,34.2
O=C(CSc1nc2nc(-c3cccs3)cc(C(F)(F)F)c2c(=O)[nH]1)NCc1ccco1,6.2,-1.08,0.9,0.3,-3.97*,72.5*
CCOC(=O)C1CCCN(c2c(Nc3cc(C)cc(C)c3)c(=O)c2=O)C1 (centres undefined),40.5,x,0.6,0.7,0.538,31.1
CC(O)Cc1cn([C@@H](CCCCNC(=O)OC(C)(C)C)C(=O)N2CCN(C(=O)OC(C)(C)C)CC2)nn1 (some centres undefined),x,x,x,x,-0.626,x
C[C@@H]1CC=C[C@H]2[C@H]1C(=O)N(Cc1ccccc1)[C@H]2c1ccc(F)c(-c2ccc(N(C)C)cc2)c1,x,x,x,x,-0.725,x
CCC(CC)C(=O)c1c[nH]c(C(=O)NCCCn2ccnc2)c1,66.6*,0.08,0.3,0.1,0.903,92.3*
CC(C)Nc1nc(Oc2ccc(Cl)cc2Cl)cc(C(F)(F)F)n1,26.9,-0.21,0.7,0.5,0.57,48.1
O=C(CSc1nnc(C2COc3ccccc3O2)o1)N1CCCc2ccccc21 (centres undefined),40.0,-0.88,0.6,0.5,-10.2*,45.9
COC(=O)c1ccc(Oc2nc(N3CCCCC3)nc(N3CCOCC3)n2)cc1,32.5,1.31,0.7,0.7,-4.27*,30.4
CCCC(=O)Nc1cccn(Cc2ccccc2Br)c1=O,92.4*,1.04,0.1,0.6,1.01,43.4
O=C(Nc1ccc(Cl)cc1C(=O)Nc1ccncc1)c1ccco1,-0.5,-0.5,1,1.2,0.314,-21.3
Cc1nn(-c2ccc(Cl)cc2Cl)c(=O)c2ccccc12,x,0.72,x,x,0.507,x
CCOC(=O)CC(=O)CSc1nc(-c2cccnc2)cc(C)c1C#N,35.3,0.49,0.6,0.2,0.515,81.1*
CCCCN(CCCNC(=O)C1CCN(S(=O)(=O)CC)CC1)c1ccccc1,x,0.56,x,x,-0.176,x
CCCCOc1ccc(-c2cc(C(=O)NNC(=S)NCC)c3ccccc3n2)cc1,20.0,-0.96,0.8,0.8,0.154,21.5
CCOC(=O)C1CCCN(Cc2cc(OC)c(O)c(OC)c2)C1 (centres undefined),10.7,1.38,0.9,1.1,-0.265,-5.8
CCCNC(=O)c1c(CSc2ccc(Cl)cc2)noc1C(=O)NCc1ccccc1,x,x,x,x,-2.66,x
O=C(NCCCc1ccccc1)c1ccncc1,98.0*,0.02,0,0.1,0.18,92.7*
O=C(CSc1nc2cc(Cl)ccc2o1)c1cccs1,57.6*,-1.05,0.4,0.4,-0.891,60.2*
COc1cc(/C=N/NC(=S)Nc2cccc(Cl)c2C)ccc1OCC(=O)N1CC(C)OC(C)C1 (centres undefined),x,-1.35,x,x,x,x
O=C(CSCc1ccccc1)N/N=C/c1ccccc1OCc1ccccc1,13.5,-0.71,0.9,0.4,-2.54,60.2*
SMILES,CYP2C19 inhib,Pyk2 oligo antag,CYP2C19 act,CYP2C9 act,Cav32 inh,CYP2C9 inhib
COCCNc1oc(-c2ccc(Cl)cc2)nc1C#N,79.2*,0.13,0.2,0.3,-0.108,73.4*
N#Cc1c(C(F)(F)F)cc(-c2ccccc2Cl)[nH]c1=O,-7.8,-1.49,1.1,0.1,-2.62*,86.2*
COC(=O)c1ccc(S(=O)(=O)N(Cc2cc3cc4c(cc3[nH]c2=O)OCO4)C2CCCCC2)cc1,-2.5,x,1,1,x,1.3
CCOC(=O)N1CCN(C(=O)c2ccc3c(=O)n(Cc4ccc(Cl)cc4)c(=S)[nH]c3c2)CC1,41.0,-0.07,0.6,0.5,x,51.8*
Cn1c(C(=O)N2CCN(C(=O)c3ccco3)CC2)cc2c(=O)n3ccccc3nc21,39.9,0.62,0.6,0.9,-0.734,6.4
CCn1cc(C(=O)NCC2CCCO2)c(=O)c2cc(S(=O)(=O)N3CCC(C)CC3)ccc21 (centres undefined),-1.1,1.44,1,0.6,1.59,43.6
CCCCN1C(=O)C(NC(=O)CC(C)C)(C(F)(F)F)C2=C1CC(C)(C)CC2=O (centres undefined),1.1,-0.45,1,1,0.557,-3.3
CCOc1ccc(C)cc1S(=O)(=O)n1ccnc1,44.4,1.01,0.6,0.4,-0.196,61.4*
CCOC(=O)CSCc1c(C#N)c2ccccc2n1C,99.7*,0.13,0,1.1,-0.745,-7.7
O=C(O)c1ccc2c(c1)N(Cc1ccccc1F)C(=O)c1ccccc1S2=O (centres undefined),-5.9,x,1.1,0.8,-0.693,21.5
Cc1ccc(NC(=O)CSc2nnc(-c3ccncc3)n2N)cc1C,28.7,0.22,0.7,0.5,1.01,53.3*
O=C(N/N=C/c1ccccn1)c1cc(-c2ccc(Cl)cc2)nc2ccccc12,x,-2.18,x,x,x,x
CCC(C)NC(=O)C1c2ccccc2C(=O)N1Cc1ccccc1OC (centres undefined),13.6,-0.59,0.9,0.7,1.99,28.8
CCCCNC(=O)Cn1c2c(c(-c3ccccc3Cl)cc1=O)CCC2,61.0*,x,0.4,0.2,1.01,78.5*
Cc1c(C(=O)Nc2ccc3c(c2)OCCO3)sc2nc(-c3ccccc3)cn12,x,-3.65*,x,x,0.282,x
COCCCNC(=O)CCNS(=O)(=O)c1ccc(C)cc1,5.4,0.21,0.9,1.1,-0.435,-7.1
Cc1cccc(C)c1N1C(=O)C2ON(c3ccccc3)C(c3ccncc3)C2C1=O (centres undefined),100.0*,-0.35,0,0,-1.29,100.0*
O=C(Nc1ccc(Oc2cccnc2)cc1)c1ccccc1F,93.1*,0.39,0.1,0,-0.0341,96.6*
Cc1cccc(NS(=O)(=O)c2cccc3nsnc23)c1,76.4*,-1.2,0.2,0.9,-1.04,13.0
Clc1cccc(CSc2nc3ccncc3[nH]2)c1,100.1*,x,0,0.2,1.23,76.4*
NNC(=O)c1ccccc1CO,x,x,x,x,-1.7,x
COc1cccc(-c2ccc(C#N)c(OC(=O)c3ccc(Cl)cc3)n2)c1,10.9,0.34,0.9,0.7,0.257,27.3
